Source: PubChem BioAssay (NCI)
Compounds without any hit were thinned out: in the full panel of roughly 79,000, 15% have a hit. Values without a mark were called inactive. Activity calls are given as the source filed them. Cut-off read from the data, not from the text of the source: active = growth inhibition above about 70%; inactive = the rest.

Tests used:
[1] = NCI Yeast Anticancer Drug Screen. Data for the mec2-1 strain (AID 157); conditions: S. cerevisiae mec2-1 strain, at 50.0 µM, active compounds read high
Method in brief: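 Yeast mec2-1 mutant treated with compound. Readout: growth inhibition vs vehicle controls.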

[2] = NCI Yeast Anticancer Drug Screen. Data for the sgs1 mgt1 strain (AID 161);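 note: 0% = growth of cultures given vehicle only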; conditions: S. cerevisiae sgs1 mgt1 strain, at 50.0 µM, active compounds read high
Method in brief: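 Test agents were incubated with a DNA-repair-mutant yeast strain. Growth was then read and compared against vehicle-treated controls.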

[3] = NCI Yeast Anticancer Drug Screen. Data for the cln2 rad14 strain (AID 165);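 note: 0% = growth equal to vehicle treated cultures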; conditions: S. cerevisiae cln2 rad14 strain, at 50.0 µM, active compounds read high
Method in brief: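 cln2 rad14 yeast strain; compound exposure; growth inhibition read vs vehicle controls.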

[4] = NCI Yeast Anticancer Drug Screen. Data for the bub3 strain (AID 167); conditions: S. cerevisiae bub3 mutant strain, at 50.0 µM, active compounds read high
Method in brief: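 Readout: yeast growth inhibition, expressed relative to vehicle-only wells. The test organism is a mutant strain from a panel with lesions in DNA repair or checkpoint genes.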

[5] = NCI Yeast Anticancer Drug Screen. Data for the mlh1 rad18 strain (AID 175); conditions: S. cerevisiae mlh1 rad18 strain growth inhibition; at 50.0 µM; active compounds read high
Method in brief: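 Yeast w/ defined DNA-repair lesions; compound exposure; growth vs vehicle controls → % inhibition.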

Row | Compound | growth inhibition [1] | growth inhibition [2] | growth inhibition [3] | growth inhibition [4] | growth inhibition [5]
1 | COC(=O)C(Cc1cn(C(C)=O)c2ccccc12)P(=O)(OC)OC (centres undefined) | -40.1% | -5.25% | 13% | 25.4% | -11.8%
2 | C=CCOc1c(C)cc(C)cc1C | -17.4% | -5.95% | -16.3% | -14.8% | -6.85%
3 | COC(=O)C(/C(=N/N)C(=O)Nc1cc(Cl)ccc1Cl)c1nc2ccc([N+](=O)[O-])cc2[nH]c1=O (centres undefined) | -13.3% | 7.3% | 10.5% | 13.9% | 15.6%
4 | O=C(NC(=O)c1cn(CCN(CCO)C(=O)NCCCCCCNC(=O)N(CCO)CCn2cc(C(=O)NC(=O)OCc3ccccc3)c(=O)[nH]c2=O)c(=O)[nH]c1=O)OCc1ccccc1 | 7.05% | -18.9% | -23.9% | 0.9% | -17.9%
5 | N#C/C(=C/c1cccnc1)C(=O)c1ccccc1 | -18.9% | 1.3% | 12.6% | -22.6% | 7.15%
6 | COC(=O)c1c2c(C)ccc(C)c2nc2c(C)ccc(C)c12 | -41% | -2.05% | -15.3% |  | -41%
7 | O=[N+]([O-])c1ccc(-c2cc3ccccc3nc2Cl)cc1 | 12.1% | 8.4% | 5.55% | 28.4% | 17%
8 | CC(C)N(C(=S)/N=C1/SC(C)S(=O)(=O)N1C)C(C)C (centres undefined) | 13.6% | -5.95% | -4.5% | -10.8% | 5.45%
9 | COC(=O)NN/C=C(\C=Nc1ccccc1)[N+](=O)[O-] | 11.1% | 17.4% | 18.4% | 12.9% | 5.4%
10 | CNCCCc1cc(-c2ccc([N+](=O)[O-])cc2)n[nH]1 | 0.5% | -3.25% | 12.6% | 13.6% | 6.6%
11 | O=C1CCCc2ccc3c(c21)CC1(Cc2ccccc2C1)C3 | -40.2% | 8.65% | -6% | 4.05% | -5.8%
12 | Nc1nc(N)nc(-c2cc(Br)ccc2N)n1 | -0.3% | 12.4% | 19.1% | 30.4% | 7.5%
13 | O=C(c1ccc(Cl)cc1)C(C(c1ccccc1[N+](=O)[O-])N1CCCCC1)N1CCCCC1 (centres undefined) | -0.3% | -10.4% | -30.8% | -23.6% | 2.15%
14 | CCN(CC)CCC(CCN(CC)CC)(COC(=O)c1ccc([N+](=O)[O-])cc1)c1ccccc1 | 9.1% | 20.1% | -4.15% | -0.55% | 12.6%
15 | Cc1ccc2c(ccc3ccccc32)n1 | 16.8% | 60% | -4.4% | 50.5% | 45.4%
16 | CC1(C)CC2(CC3(C1)SCCS3)SCCS2 | -5.25% | -8.8% | 5.45% | -5.8% | 1.35%
17 | COc1cc(NCCCCCNC(C)C)c2ncccc2c1 | 20.2% | 35.3% | 27.9% | 35.6% | 54%
18 | CN(C)c1ccccc1C(=O)N/N=C\c1ccc(O)c(O)c1 | 14.2% | 19.5% | 5.75% | 12.4% | 22.2%
19 | C=C(C)COc1ccc(Nc2ccccc2)cc1 | 18.4% | 22% | 6.65% | 2.35% | 34%
20 | CC1CC(O)CC(C)(C)C1.CC1CC(O)CC(C)(C)C1.CC1CC(O)CC(C)(C)C1.CC1CC(O)CC(C)(C)C1.[Ti] (centres undefined) | -4.65% | 23.2% | 15.1% | 32.5% | 31.9%

Row | Compound | growth inhibition [1] | growth inhibition [2] | growth inhibition [3] | growth inhibition [4] | growth inhibition [5]
21 | CCC(C)NC(=O)c1ccccc1C (centres undefined) | -2.75% | -3.2% | -10.2% | 8.15% | -0.2%
22 | CC1[C@@H]2CC=C3[C@H]4CCC5Cc6nc7c(nc6C[C@@]5(C)C4CC(=O)[C@]32CO[C@]12OC(C)(C)CC2O)CC1CC[C@@H]2C3=C[C@H]4O[C@@]5(O[C@@](C)(CO)C[C@@H]5O)C(C)[C@@]4(O)[C@]3(C)[C@@H](O)CC2[C@]1(C)C7 (some centres undefined) | 40.9% | 90.7% (active) | 57.2% | 47% | 40.1%
23 | O=C1c2ccccc2CN1c1ccccc1 | -25.6% | -3.25% | 6.45% | -7.5% | -2.7%
24 | O=c1[nH]c2cccccc-2c1-c1nc2ccccc2[nH]1 | 15.2% | 33.6% | 19.5% | 16.7% | 8.95%
25 | CN(C)C(=O)C1CCC(CC2CCCCC2)CC1 (centres undefined) | 99.2% (active) | 99% (active) | 96.3% (active) | 98.3% (active) | 80.9% (active)
26 | CCCC(CCC)(CCC)CCN(C)C | -5.95% | -14.9% | -23.9% | -8.65% | -33.8%
27 | NOCc1ccc(OCc2ccccc2)cc1 | 7.3% | -6.7% | -18.8% | -2.4% | -11.5%
28 | O=NN(CC(=O)O)c1ccc2ccccc2c1 | -7.3% | 13.8% | -39.5% | -14.9% | -2.85%
29 | CN(C)c1ccc(C=Nc2ccc3c(c2)C(N2CCOCC2)c2ccccc2-3)cc1 (centres undefined) | -7% | -38.1% | -5.3% | -15.8% | 0.35%
30 | Cn1c2ccccc2c2c3ccc[n+](C)c3ccc21 | -2.9% | 8.7% | -57.5% | -0.1% | 2.1%
31 | O=C1c2ccccc2CN1c1ccc(O)cc1 | 1.5% | -14.8% | 20.9% | -1.2% | 16.9%
32 | ClC1(c2ccccc2)c2ccccc2C(Cl)(c2ccccc2)c2ccccc21 (centres undefined) | 0.1% | -6.7% | -3.8% | 12.2% | 27.9%
33 | O=C1c2cccnc2-c2ncccc21 | 0.55% | -1.35% | 9.8% | 5.4% | 24.1%
34 | CC(=O)Nc1c(F)cc(F)cc1[N+](=O)[O-] | -3.4% | -12.4% | -16.8% | -18.8% | 10.3%
35 | Cc1ccc(NC(=O)N2CC2C)cc1NC(=O)N1CC1C (centres undefined) | 5.55% | -7.05% | 17.3% | 6.9% | -9.45%
36 | FC(F)(F)c1ccc(C(Nc2nncs2)Nc2nncs2)cc1 | -6.7% | -4.5% | -8.35% | 7.6% | 0.75%
37 | Cc1ccc2nc[nH]c2c1 | -21.9% | -10.8% | -11.4% | 4.05% | 14.6%
38 | CN(N=O)C(=O)NC(CCCCNC(=O)OCc1ccccc1)C(=O)OCc1ccccc1 (centres undefined) | -10.1% | -2.8% | -22.4% | 11.6% | -11.2%
39 | Cc1ccc(S(=O)(=O)N2CCC(C(=O)O)(c3ccccc3)CC2)cc1 | -0.9% | -35.4% | -88.5% | -56.2% | -9.45%
